Assay results as given in PubChem BioAssay AID1159580 (chemical genetic matrix, 2015).
The whole screen tested about 5,500 compounds, of which about 2,000 (36%) were called active. Inconclusive results (about 18%) are left out. No stated cut-off is given here; in the data, active means normalized growth mostly below about 0.91 (no sharp cut-off); inconclusive means no clear call, values can overlap the other calls; inactive means mostly above about 0.92. The list shows a part of the results.

Assay: chemical genetic growth profiling, strain panel (AID 1159580);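 further: tested at 20 µM; growth read once vehicle control cultures reached saturation at 30 °C; 1 = growth at the plate median or of vehicle wells; lower values mean less growth of the strain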
Settings: growth OD

Measured: normalized growth

COc1cc(OC)c2c(c1Cl)OC1(C2=O)C(O)=CC(=O)CC1C (stereo unspecified)
inactive: S. cerevisiae deletion strains, locus YJR075W, strain HOC1, active compounds read low 1.02 | S. cerevisiae deletion strains, locus YKL009W, strain mrt4, active compounds read low 1.01 | S. cerevisiae deletion strains, locus YKL068W, active compounds read low 0.991 | S. cerevisiae deletion strains, locus YKL085W, strain MDH1 (second series), active compounds read low 1.01 | S. cerevisiae deletion strains, locus YKL085W, strain MDH1, active compounds read low 1.01 | S. cerevisiae deletion strains, locus YKL160W, strain elf1, active compounds read low 1.01 | S. cerevisiae deletion strains, locus YKR001C, strain vps1, active compounds read low 1.03 | S. cerevisiae deletion strains, locus YKR026C, strain gcn3, active compounds read low 1.01 | S. cerevisiae deletion strains, locus YKR091W, strain srl3, active compounds read low 1.01 | S. cerevisiae deletion strains, locus YLL001W, strain dnm1, active compounds read low 1 | S. cerevisiae deletion strains, locus YLL026W, active compounds read low 1.01 | S. cerevisiae deletion strains, locus YLL041C, strain sdh2, active compounds read low 1.01 | S. cerevisiae deletion strains, locus YLR027C, strain aat2, active compounds read low 1.03 | S. cerevisiae deletion strains, locus YLR039C, strain RIC1, active compounds read low 1.08 | S. cerevisiae deletion strains, locus YLR058C, strain SHM2, active compounds read low 1.03 | S. cerevisiae deletion strains, locus YLR102C, strain apc9, active compounds read low 0.991 | S. cerevisiae deletion strains, locus YLR113W, strain HOG1, active compounds read low 1.04 | S. cerevisiae deletion strains, locus YLR221C, strain rsa3, active compounds read low 1.02 | S. cerevisiae deletion strains, locus YLR258W, strain gsy2, active compounds read low 1 | S. cerevisiae deletion strains, locus YLR262C, strain YPT6 (second series), active compounds read low 1.02 | S. cerevisiae deletion strains, locus YLR262C, strain YPT6, active compounds read low 1.06 | S. cerevisiae deletion strains, locus YLR268W, strain sec22, active compounds read low 1.02 | S. cerevisiae deletion strains, locus YLR320W, strain mms22, active compounds read low 1.02 | S. cerevisiae deletion strains, locus YLR342W, strain FKS1 (second series), active compounds read low 1.06 | S. cerevisiae deletion strains, locus YLR342W, strain FKS1, active compounds read low 1.01 | S. cerevisiae deletion strains, locus YLR357W, strain rsc2, active compounds read low 1.02 | S. cerevisiae deletion strains, locus YLR370C, strain arc18, active compounds read low 1.01 | S. cerevisiae deletion strains, locus YLR371W, strain rom2, active compounds read low 1 | S. cerevisiae deletion strains, locus YLR384C, strain iki3, active compounds read low 1.01 | S. cerevisiae deletion strains, locus YLR418C, strain cdc73, active compounds read low 0.992 | S. cerevisiae deletion strains, locus YML016C, strain PPZ1, active compounds read low 1.03 | S. cerevisiae deletion strains, locus YML032C, strain rad52, active compounds read low 1 | S. cerevisiae deletion strains, locus YML120C, strain ndi1, active compounds read low 1.01 | S. cerevisiae deletion strains, locus YML124C, strain tub3, active compounds read low 0.991 | S. cerevisiae deletion strains, locus YMR058W, strain fet3, active compounds read low 1.01 | S. cerevisiae deletion strains, locus YMR078C, strain ctf18, active compounds read low 0.98 | S. cerevisiae deletion strains, locus YMR125W, strain sto1, active compounds read low 1.01 | S. cerevisiae deletion strains, locus YMR129W, active compounds read low 1.01 | S. cerevisiae deletion strains, locus YMR205C, strain PFK2, active compounds read low 1.02 | S. cerevisiae deletion strains, locus YMR223W, strain ubp8, active compounds read low 1.01 | S. cerevisiae deletion strains, locus YMR231W, strain pep5, active compounds read low 0.995 | S. cerevisiae deletion strains, locus YMR307W, strain GAS1, active compounds read low 1.04 | S. cerevisiae deletion strains, locus YNL067W, strain RPL9B, active compounds read low 1.01 | S. cerevisiae deletion strains, locus YNL071W, strain lat1, active compounds read low 1.01 | S. cerevisiae deletion strains, locus YNL128W, strain TEP1, active compounds read low 1.03 | S. cerevisiae deletion strains, locus YNL183C, strain NPR1, active compounds read low 0.932 | S. cerevisiae deletion strains, locus YNL209W, strain ssb2, active compounds read low 1.03 | S. cerevisiae deletion strains, locus YNL233W, strain BNI4, active compounds read low 1.02 | S. cerevisiae deletion strains, locus YNL248C, strain rpa49, active compounds read low 1.01 | S. cerevisiae deletion strains, locus YNL250W, strain rad50, active compounds read low 0.992 | S. cerevisiae deletion strains, locus YNL271C, strain bni1, active compounds read low 0.984 | S. cerevisiae deletion strains, locus YNL298W, strain CLA4, active compounds read low 1.01 | S. cerevisiae deletion strains, locus YNL307C, strain MCK1, active compounds read low 0.993 | S. cerevisiae deletion strains, locus YNL322C, strain KRE1 (second series), active compounds read low 1.01 | S. cerevisiae deletion strains, locus YNL322C, strain KRE1, active compounds read low 1.02 | S. cerevisiae deletion strains, locus YNR049C, strain mso1, active compounds read low 1 | S. cerevisiae deletion strains, locus YNR052C, strain pop2, active compounds read low 0.969 | S. cerevisiae deletion strains, locus YOL006C, strain TOP1, active compounds read low 1.2 | S. cerevisiae deletion strains, locus YOL012C, strain htz1 1.12 | S. cerevisiae deletion strains, locus YOL147C, strain pex11, active compounds read low 1 | S. cerevisiae deletion strains, locus YOR001W, strain rrp6, active compounds read low 1.01 | S. cerevisiae deletion strains, locus YOR061W, strain CKA2, active compounds read low 1.04 | S. cerevisiae deletion strains, locus YOR069W, strain VPS5, active compounds read low 1.02 | S. cerevisiae deletion strains, locus YOR070C, strain gyp1, active compounds read low 1.02 | S. cerevisiae deletion strains, locus YOR080W, strain dia2, active compounds read low 1.01 | S. cerevisiae deletion strains, locus YOR083W, strain WHI5, active compounds read low 1.01 | S. cerevisiae deletion strains, locus YOR106W, strain vam3, active compounds read low 1.02 | S. cerevisiae deletion strains, locus YOR136W, strain idh2, active compounds read low 1 | S. cerevisiae deletion strains, locus YOR144C, strain elg1, active compounds read low 0.996 | S. cerevisiae deletion strains, locus YOR184W, strain ser1, active compounds read low 1.04 | S. cerevisiae deletion strains, locus YOR231W, strain MKK1, active compounds read low 0.978 | S. cerevisiae deletion strains, locus YOR265W, strain rbl2, active compounds read low 1 | S. cerevisiae deletion strains, locus YOR270C, strain vph1, active compounds read low 1.05 | S. cerevisiae deletion strains, locus YOR290C, strain snf2, active compounds read low 1.02 | S. cerevisiae deletion strains, locus YOR316C, strain cot1, active compounds read low 0.992 | S. cerevisiae deletion strains, locus YPL051W, strain arl3, active compounds read low 0.999 | S. cerevisiae deletion strains, locus YPL078C, strain atp4, active compounds read low 1.01 | S. cerevisiae deletion strains, locus YPL106C, strain sse1, active compounds read low 1 | S. cerevisiae deletion strains, locus YPL240C, strain hsp82, active compounds read low 1 | S. cerevisiae deletion strains, locus YPL256C, strain CLN2, active compounds read low 0.979 | S. cerevisiae deletion strains, locus YPR119W, strain clb2, active compounds read low 0.986 | S. cerevisiae deletion strains, locus YPR141C, strain kar3, active compounds read low 0.988 | S. cerevisiae deletion strains, locus YPR163C, strain tif3, active compounds read low 0.995 | S. cerevisiae deletion strains, locus YPR167C, strain met16, active compounds read low 0.997 | S. cerevisiae deletion strains, strain wtn01, active compounds read low 1.04 | S. cerevisiae strains, strain wild type, active compounds read low 1.04
